In PubChem BioAssay AID1159580 (chemical genetic matrix, 2015):
Out of some 5,500 compounds screened, about 2,000 (36%) were called active. About 18% were inconclusive and are not listed. No stated cut-off is given here; in the data, active means normalized growth mostly below about 0.91 (no sharp cut-off); inconclusive means no clear call, values can overlap the other calls; inactive means mostly above about 0.92. Some of the results follow.

Experiment: chemical genetic growth profiling, strain panel (AID 1159580);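 further: tested at 20 µM; growth read once vehicle control cultures reached saturation at 30 °C; 1 = growth at the plate median or of vehicle wells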
Conditions: S. cerevisiae deletion strains, growth OD

Measured: normalized growth

Nc1ccc(C(=O)O)c(O)c1 (tested in a mixture with another compound)
inactive: locus YBR021W, strain FUR4, stronger effect = lower value 1 | locus YBR229C, strain ROT2, stronger effect = lower value 0.988 | locus YCL029C, strain bik1, stronger effect = lower value 0.993 | locus YDL035C, strain GPR1, stronger effect = lower value 0.989 | locus YDL074C, strain BRE1, stronger effect = lower value 1.01 | locus YDL101C, strain DUN1, stronger effect = lower value 0.995 | locus YDL134C, strain PPH21, stronger effect = lower value 0.994 | locus YDL185W, strain tfp1, stronger effect = lower value 0.993 | locus YDL192W, strain arf1, stronger effect = lower value 0.988 | locus YDR101C, strain arx1, stronger effect = lower value 1.02 | locus YDR162C, strain NBP2, stronger effect = lower value 0.995 | locus YDR318W, strain mcm21, stronger effect = lower value 0.992 | locus YDR388W, stronger effect = lower value 0.981 | locus YDR502C, strain sam2, stronger effect = lower value 1.02 | locus YEL061C, strain CIN8, stronger effect = lower value 0.994 | locus YER110C, stronger effect = lower value 0.976 | locus YER155C, strain BEM2, stronger effect = lower value 0.999 | locus YER167W, strain BCK2, stronger effect = lower value 0.985 | locus YGL078C, strain dbp3, stronger effect = lower value 0.992 | locus YGL086W, strain mad1, stronger effect = lower value 1.03 | locus YGL248W, strain PDE1, stronger effect = lower value 0.994 | locus YGR135W, strain pre9, stronger effect = lower value 0.945 | locus YGR252W, strain gcn5, stronger effect = lower value 0.963 | locus YHR030C, strain SLT2, stronger effect = lower value 0.993 | locus YHR079C, strain IRE1 (second series), stronger effect = lower value 0.98 | locus YHR094C, strain hxt1, stronger effect = lower value 0.977 | locus YHR129C, strain ARP1, stronger effect = lower value 0.998 | locus YHR200W, strain rpn10, stronger effect = lower value 0.988 | locus YIL066C, strain RNR3, stronger effect = lower value 0.996 | locus YIL073C, strain SPO22, stronger effect = lower value 1.01 | locus YIL125W, strain kgd1, stronger effect = lower value 0.988 | locus YIR030C, strain dcg1, stronger effect = lower value 0.979 | locus YJL095W, strain BCK1, stronger effect = lower value 1.02 | locus YJL134W, strain LCB3, stronger effect = lower value 0.994 | locus YJL168C, strain set2, stronger effect = lower value 0.976 | locus YJL187C, strain SWE1 (second series), stronger effect = lower value 1.01 | locus YJR043C, strain POL32, stronger effect = lower value 0.981 | locus YJR075W, strain HOC1, stronger effect = lower value 0.988 | locus YKL009W, strain mrt4, stronger effect = lower value 1 | locus YKL068W, stronger effect = lower value 0.992 | locus YKL085W, strain MDH1 (second series), stronger effect = lower value 0.984 | locus YKL085W, strain MDH1, stronger effect = lower value 0.984 | locus YKL190W, strain CNB1, stronger effect = lower value 0.998 | locus YKR001C, strain vps1, stronger effect = lower value 0.998 | locus YLR039C, strain RIC1, stronger effect = lower value 1.06 | locus YLR058C, strain SHM2, stronger effect = lower value 0.989 | locus YLR102C, strain apc9, stronger effect = lower value 0.983 | locus YLR262C, strain YPT6, stronger effect = lower value 1.02 | locus YLR268W, strain sec22, stronger effect = lower value 0.992 | locus YLR330W, strain CHS5, stronger effect = lower value 0.994 | locus YLR342W, strain FKS1 (second series), stronger effect = lower value 0.968 | locus YLR371W, strain rom2, stronger effect = lower value 0.977 | locus YLR418C, strain cdc73, stronger effect = lower value 0.957 | locus YML016C, strain PPZ1, stronger effect = lower value 0.99 | locus YML032C, strain rad52, stronger effect = lower value 0.994 | locus YML124C, strain tub3, stronger effect = lower value 0.989 | locus YMR078C, strain ctf18, stronger effect = lower value 0.978 | locus YMR223W, strain ubp8, stronger effect = lower value 0.964 | locus YMR307W, strain GAS1, stronger effect = lower value 0.909 | locus YNL067W, strain RPL9B, stronger effect = lower value 1.02 | locus YNL128W, strain TEP1, stronger effect = lower value 0.995 | locus YNL153C, strain GIM3, stronger effect = lower value 1.04 | locus YNL233W, strain BNI4, stronger effect = lower value 1.01 | locus YNL250W, strain rad50, stronger effect = lower value 0.981 | locus YNL271C, strain bni1, stronger effect = lower value 0.991 | locus YNL298W, strain CLA4, stronger effect = lower value 0.983 | locus YNL307C, strain MCK1, stronger effect = lower value 0.981 | locus YNR052C, strain pop2, stronger effect = lower value 0.991 | locus YOL006C, strain TOP1, stronger effect = lower value 1.08 | locus YOL012C, strain htz1 0.929 | locus YOL147C, strain pex11, stronger effect = lower value 0.988 | locus YOR061W, strain CKA2, stronger effect = lower value 0.993 | locus YOR069W, strain VPS5, stronger effect = lower value 0.988 | locus YOR136W, strain idh2, stronger effect = lower value 0.987 | locus YOR144C, strain elg1, stronger effect = lower value 0.977 | locus YOR184W, strain ser1, stronger effect = lower value 0.971 | locus YOR316C, strain cot1, stronger effect = lower value 0.986 | locus YPR119W, strain clb2, stronger effect = lower value 0.984 | locus YPR141C, strain kar3, stronger effect = lower value 0.984 | locus YPR163C, strain tif3, stronger effect = lower value 0.979 | locus YPR167C, strain met16, stronger effect = lower value 0.981 | strain wtn01, stronger effect = lower value 1.01
